Assay outcomes from PubChem.
D3 ag = agonists of human D3 dopamine receptor. D3R DiscoveRx beta-arrestin cells, luminescence, 90 min. hit rate 0.58% among 410,000. max activation, %. P35462; in the data active = max activation above about 30%; also: 0% is about no effect
Target sequence (P35462 whole entry, looked up): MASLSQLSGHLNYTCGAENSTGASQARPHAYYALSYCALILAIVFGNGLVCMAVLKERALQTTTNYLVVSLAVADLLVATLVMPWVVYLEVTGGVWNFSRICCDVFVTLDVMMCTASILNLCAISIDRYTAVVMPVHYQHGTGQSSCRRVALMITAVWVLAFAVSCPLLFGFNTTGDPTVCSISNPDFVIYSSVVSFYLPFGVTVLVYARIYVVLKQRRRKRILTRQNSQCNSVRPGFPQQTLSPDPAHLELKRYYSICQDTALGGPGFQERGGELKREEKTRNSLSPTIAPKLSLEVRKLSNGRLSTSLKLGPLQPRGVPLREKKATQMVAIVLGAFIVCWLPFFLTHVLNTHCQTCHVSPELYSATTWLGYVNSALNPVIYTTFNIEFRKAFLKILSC
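Cells at 1500/well, incubated overnight, then treated with pinned compounds (dopamine as control) for 90 min at 37 degrees C. DiscoveRx reagent added for 30 - 60 minutes at room temperature; luminescence read.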
IL-1B inflam inh = inflammasome signaling inhibition, IL-1 beta readout; THP-1 LPS/ATP IL-1B secretion, AlphaLISA, 16 h; stronger effect = lower value; hit rate 4.7% among 360,000; activity change, % at 57.5 µM; in the data active = activity change below about -50%; inconclusive = mostly about -30% to -49%; also: % is scaled to controls: 0 for no effect and ±100 for the full control effect
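THP-1 cells pretreated 1 hr with compounds (up to 57.5 uM final), then stimulated with LPS (250 ng/mL final) plus ATP (1.25 mM final); secreted IL-1B measured by AlphaLISA after 16 hr, decreased signal indicating inhibition.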
ClpP mod = qHTS Assay for Activators of ClpP; ATP-dependent Clp protease proteolytic subunit (Bacillus subtilis (strain 168)), P80244; purified B. subtilis ClpP, FRET peptide cleavage, 20 min; Potency, µM (doses to about 57.5 µM), without a hit: at the highest dose activity change, negative = active; hit rate 1.9% among 340,000; AID 651965, 2013; active = well fitted falling curve with a large enough effect; inconclusive = small, poorly fitted or top-dose-only effect; inactive = no such curve, though single readings can be large or run the other way; also: potency is read from the fitted curve at half-maximal effect; the source files actives as falling curves though it sought activators and does not explain the sign; nearly all actives have a fitted effect of over 65% in size
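Purified B. subtilis ClpP, 10 microg/mL final in Tris/HCl pH8 with KCl, BSA, glycerol and Tween-20, cleaved an Abz/nitrotyrosine-quenched decapeptide. Fluorescence (ex 320, em 430) was read at 0 and 20 min at room temperature. Delta was normalized to 5.8 microM ADEP and DMSO/no-enzyme controls.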
TDP1 cell CPT = DT40-hTDP1 cell growth loss with CPT; hit rate 12% among 420,000; chicken DT40 Tdp1-/-;hTDP1 cells + 20 nM CPT, ATP luminescence, 48 h; Potency, µM (highest dose often 46.2 µM), for inactives: at the top dose activity change, negative = growth inhibition, usual class: inhibitors; also: potency is read from the fitted curve at half-maximal effect; % is scaled to controls: 0 for no effect and ±100 for the full control effect; nearly all actives have a fitted effect of over 55% in size
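Chicken DT40 Tdp1-/- cells stably complemented with human TDP1 were seeded at 400 cells/well in medium containing 20 nM camptothecin, exposed to pin-transferred compounds, and grown at 37 °C for at least 48 hr. Viability was read as ATP luminescence.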
DRD3 antagonist = D3 dopamine receptor (human) antagonism. P35462. D3R cells, DiscoveRx beta-arrestin luminescence, antagonist mode; stronger effect = lower value. max response, negative = inhibition, %. hit rate 2.5% among 360,000; in the data active = max response below about -50%; inconclusive = no clear call, values can overlap the other calls; also: % is scaled to controls: 0 for no effect and ±100 for the full control effect
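Cells plated overnight at 1500 cells/well, then exposed to library compounds with dopamine controls for 90 minutes at 37 degrees C. DiscoveRx reagent added for 30–60 minutes at room temperature; luminescence read, quantitative HTS format.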
DT40 TDP1 no CPT = qHTS for Inhibitors of human tyrosyl-DNA phosphodiesterase 1 (TDP1): qHTS in cells in absence of CPT | DT40 Tdp1-/- hTDP1 cells, no CPT, ATP luminescence, 48 h | Potency, µM (highest dose often 46.2 µM), inactives show at the top dose activity change, negative = growth inhibition, hits mostly inhibitors | hit rate 15% among 420,000 | AID 686978, 2013; also: potency is read from the fitted curve at half-maximal effect; % is scaled to controls: 0 for no effect and ±100 for the full control effect; nearly all actives have a fitted effect of over 55% in size
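Compound effects on proliferation are scored in DT40 Tdp1-/-;hTDP1 cells in the absence of CPT. ATP levels (CellTiter-Glo luminescence) are recorded after a ≥48 hr, 37 °C incubation.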
* hit, by the source's call; ? = inconclusive; / = no result shown; [ ] = remark or other dose. Hits are enriched below; roughly 21% of the tested compounds scored in any of these assays. Unless noted, calls follow the shape of the dose curve; as a rule, active = well fitted inhibition curve with a large enough effect; inconclusive = small, poorly fitted or top-dose-only effect; inactive = flat fitted curve, though single readings scatter.

SMILES	D3 ag	IL-1B inflam inh	ClpP mod	TDP1 cell CPT	DRD3 antagonist	DT40 TDP1 no CPT
CCN(CC(=O)NCc1ccc(F)cc1)C(=O)CN1CCN(c2ccc(OC)cc2)CC1	-18.3	-11.8	-0.5%	-5.0%	?	-22.6%
O=C(NCc1ccc(C(F)(F)F)cc1)c1ccc(-c2ccc(F)c(F)c2)c2ccoc12	-13.2	?	28.2µM*	?	?	?
CC1(C)Cc2nc3oc4c(NCCCN5CCOCC5)ncnc4c3cc2CO1	-5.8	10.3	/	-20.9%	2.0	-13.0%
CN(C)S(=O)(=O)N(CC(=O)Nc1ccccc1)c1ccccc1	-9.8	-10.7	-15.9%	24.5%	-54.0*	-4.5%
Cc1ccc2c(c1)-c1nc(-c3ccccc3)cc(-c3ccccc3)c1CO2	2.6	/	-19.1%	-28.9%	/	?
CCC(C)(C)NC(=O)c1cc(S(=O)(=O)N2CCc3ccccc32)cn1C	-11.3	21.3	-1.6%	20.6µM*	-5.4	14.6µM*
CC(O)c1nc2ccc(C(=O)O)cc2[nH]1 (stereo not drawn)	6.4	5.8	1.0%	3.8%	9.1	6.3%
CCCOc1ccc(C(=O)Nc2cc(-c3nc4cc(C)cc(C)c4o3)ccc2C)cc1	8.0	/	-5.2%	6.9%	/	?
CC(C)(C)c1ccc(-c2n[nH]c(=S)n2CC2CCCO2)cc1 (stereo not drawn)	1.1	19.1	/	?	11.2	16.4µM*
CCOC(=O)N1CCN(CC(O)c2ccc3cc[nH]c3c2)CC1 (stereo not drawn)	2.6	12.8	-4.0%	-22.7%	5.1	5.4%
COc1cc(OC)c(NC(=O)C2CC(=O)N(c3ccc4c(c3)OCCO4)C2)cc1Cl (stereo not drawn)	3.9	-6.8	5.5%	-1.3%	12.0	-13.8%
Cc1ccc2cc(C#N)c(SCC(=O)N3CCCc4ccccc43)nc2c1C	-11.9	34.0	-3.7%	20.6µM*	0.0	8.2µM*
O=C(NCc1cccs1)c1ccc(CSc2nc3cccnc3n2Cc2ccccc2F)cc1	-20.3	/	4.4%	?	/	23.1µM*
COc1cccc(-n2nc(C#N)c(Cl)cc2=O)c1	-14.1	-101.4*	/	2.31µM*	-87.0*	2.91µM*
COc1cccc(Nc2nc(C(N)CCc3ccccc3)cs2)n1 (stereo not drawn)	2.1	-87.0*	-10.0%	18.4µM*	13.3	?
O=C(Nc1cccnc1)C1Cc2c(-c3cccc(F)c3)ccnc2O1 (stereo not drawn)	-4.4	-14.5	-5.6%	?	13.1	?
O=C(Cc1ccc(-n2c(=O)c3sccc3n(CC(=O)Nc3ccccc3F)c2=O)cc1)NCc1ccco1	-7.2	12.9	-0.6%	5.7%	12.8	1.9%
Cc1ccc(NC(=O)CCCN2C(=O)COc3ccc(C)cc32)c(Cl)c1	-18.8	/	0.1%	?	/	7.31µM*
Cc1ccc(/C=N/NC(=O)CCCOc2ccc(Cl)cc2Cl)cc1[N+](=O)[O-]	2.6	-0.3	2.6%	-16.7%	17.0	-27.5%
Cn1c(NCCN2CCCC2)nc2cc(-c3ccccc3)sc2c1=O	3.0	-26.7	-17.7%	?	20.4	?
CSc1nnc2c(n1)OC1(Nc3ccccc3-2)C(=O)Nc2ccccc21 (stereo not drawn)	-9.7	10.0	3.3%	?	-1.4	16.4µM*
Cc1noc(C)c1COc1ccccc1C(=O)N1CCN(c2cccc(C(F)(F)F)c2)CC1	6.7	-10.2	1.0%	5.17µM*	5.0	4.61µM*
COc1ccc(C(CNC(=O)CNC(=O)c2cccc(F)c2)N2CCOCC2)cc1 (stereo not drawn)	-10.7	-6.3	-3.4%	6.4%	-1.6	-6.5%
Nc1nc(=S)c2ncn([C@@H]3O[C@H](CO)[C@@H](O)[C@H]3O)c2[nH]1	20.7	0.0	3.1%	1.64µM*	6.6	1.84µM*
O=C1/C(=C\c2cc(Br)cc(Br)c2O)SC(=S)N1Cc1ccccc1	-20.5	-9.5	1.8%	13µM*	?	14.6µM*
Cc1ccccc1OCc1nnc(SCC(=O)Nc2ccc3nc(SCC(=O)NC(C)(C)C)sc3c2)n1C	22.4	-11.0	-5.0%	18.4µM*	8.7	?
